Results from PubChem BioAssay AID1159580 (chemical genetic matrix, 2015).
Several values for one entry are separate records, joined by “and”; a condition that tells them apart may be missing. Identical values can stand only once. Screen size: about 5,500 compounds; about 2,000 (36%) were called active. Not shown: some 18% with an inconclusive outcome. Cut-off read from the data, not from the text of the source: active = normalized growth mostly below about 0.91 (no sharp cut-off); inconclusive = no clear call, values can overlap the other calls; inactive = mostly above about 0.92. This is one part of the list.

Assay: chemical genetic growth profiling, strain panel (AID 1159580);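 note: tested at 20 µM; growth read once vehicle control cultures reached saturation at 30 °C; 1 = growth at the plate median or of vehicle wells; lower values mean less growth of the strain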
Settings: S. cerevisiae deletion strains, growth OD

Measured: normalized growth

COc1cc(C/C=C/c2ccccc2)c(OC)cc1O
active: locus YAL021C, strain ccr4, stronger effect = lower value 0.901 | locus YDR392W, strain spt3, stronger effect = lower value 0.721
inactive: locus YAL013W, strain DEP1, stronger effect = lower value 0.989 | locus YAL026C, strain drs2, stronger effect = lower value 0.936 | locus YAL030W, strain snc1, stronger effect = lower value 0.956 | locus YBL061C, strain skt5, stronger effect = lower value 0.964 | locus YBR009C, strain hhf1, stronger effect = lower value 0.969 | locus YBR021W, strain FUR4, stronger effect = lower value 1.04 | locus YBR023C, strain chs3, stronger effect = lower value 0.95 | locus YBR171W, strain sec66, stronger effect = lower value 0.962 | locus YBR229C, strain ROT2, stronger effect = lower value 0.979 | locus YBR231C, strain swc5, stronger effect = lower value 0.942 | locus YBR279W, strain paf1, stronger effect = lower value 0.95 | locus YCL011C, strain gbp2, stronger effect = lower value 0.936 | locus YCL016C, strain dcc1, stronger effect = lower value 0.944 | locus YCL029C, strain bik1, stronger effect = lower value 0.962 | locus YCL061C, strain MRC1, stronger effect = lower value 0.967 | locus YCL069W, strain vba3, stronger effect = lower value 0.98 | locus YCR088W, strain abp1, stronger effect = lower value 0.958 | locus YDL005C, strain med2, stronger effect = lower value 0.948 | locus YDL035C, strain GPR1, stronger effect = lower value 1.04 | locus YDL040C, strain nat1, stronger effect = lower value 0.973 | locus YDL074C, strain BRE1, stronger effect = lower value 1.01 | locus YDL101C, strain DUN1, stronger effect = lower value 0.951 | locus YDL185W, strain tfp1, stronger effect = lower value 0.932 | locus YDL192W, strain arf1, stronger effect = lower value 0.982 | locus YDR001C, strain nth1, stronger effect = lower value 0.966 | locus YDR069C, strain doa4, stronger effect = lower value 0.943 | locus YDR101C, strain arx1, stronger effect = lower value 1.03 | locus YDR137W, strain rgp1, stronger effect = lower value 0.939 | locus YDR159W, strain sac3, stronger effect = lower value 1 | locus YDR162C, strain NBP2, stronger effect = lower value 0.993 | locus YDR195W, strain ref2 1 | locus YDR297W, strain sur2, stronger effect = lower value 0.955 | locus YDR318W, strain mcm21, stronger effect = lower value 0.989 | locus YDR334W, strain swr1, stronger effect = lower value 0.941 | locus YDR335W, strain msn5, stronger effect = lower value 0.95 | locus YDR388W, stronger effect = lower value 0.947 | locus YDR502C, strain sam2, stronger effect = lower value 0.964 | locus YEL003W, strain gim4, stronger effect = lower value 0.959 | locus YEL037C, strain rad23, stronger effect = lower value 0.958 | locus YEL061C, strain CIN8 (second series), stronger effect = lower value 0.96 | locus YEL061C, strain CIN8, stronger effect = lower value 0.968 | locus YER015W, strain faa2, stronger effect = lower value 0.935 | locus YER016W, strain bim1, stronger effect = lower value 0.961 | locus YER110C, stronger effect = lower value 0.924 | locus YER111C, strain swi4, stronger effect = lower value 0.978 | locus YER155C, strain BEM2 (second series), stronger effect = lower value 0.915 | locus YER155C, strain BEM2, stronger effect = lower value 0.96 | locus YER167W, strain BCK2, stronger effect = lower value 0.968 | locus YFR010W, strain ubp6, stronger effect = lower value 0.944 | locus YGL078C, strain dbp3, stronger effect = lower value 0.994 | locus YGL086W, strain mad1, stronger effect = lower value 0.986 | locus YGL167C, strain pmr1, stronger effect = lower value 0.943 | locus YGL173C, strain kem1, stronger effect = lower value 0.977 | locus YGL227W, strain vid30, stronger effect = lower value 0.973 | locus YGL240W, strain doc1, stronger effect = lower value 0.939 | locus YGL248W, strain PDE1, stronger effect = lower value 0.967 | locus YGL253W, strain hxk2, stronger effect = lower value 0.971 | locus YGR078C, strain PAC10, stronger effect = lower value 0.964 | locus YGR135W, strain pre9, stronger effect = lower value 0.95 | locus YGR229C, strain SMI1, stronger effect = lower value 1.01 | locus YGR252W, strain gcn5, stronger effect = lower value 1.1 | locus YHR013C, strain ard1, stronger effect = lower value 0.926 | locus YHR027C, strain rpn1, stronger effect = lower value 0.945 | locus YHR030C, strain SLT2, stronger effect = lower value 0.963 and 1.06 | locus YHR079C, strain IRE1 (second series), stronger effect = lower value 0.968 | locus YHR079C, strain IRE1, stronger effect = lower value 1.04 | locus YHR094C, strain hxt1, stronger effect = lower value 0.961 | locus YHR129C, strain ARP1, stronger effect = lower value 0.966 | locus YHR142W, strain chs7, stronger effect = lower value 0.919 | locus YHR200W, strain rpn10, stronger effect = lower value 0.983 | locus YIL066C, strain RNR3, stronger effect = lower value 0.971 | locus YIL073C, strain SPO22, stronger effect = lower value 0.938 | locus YIL125W, strain kgd1, stronger effect = lower value 0.979 | locus YIR030C, strain dcg1, stronger effect = lower value 0.956 | locus YJL092W, strain hpr5, stronger effect = lower value 0.957 | locus YJL095W, strain BCK1 (second series), stronger effect = lower value 0.95 | locus YJL095W, strain BCK1, stronger effect = lower value 0.935 and 1.06 | locus YJL115W, strain asf1, stronger effect = lower value 0.939 | locus YJL129C, strain trk1, stronger effect = lower value 0.949 | locus YJL134W, strain LCB3, stronger effect = lower value 0.964 | locus YJL154C, strain vps35, stronger effect = lower value 0.959 | locus YJL164C, strain tpk1, stronger effect = lower value 0.929 | locus YJL166W, strain qcr8, stronger effect = lower value 0.955 | locus YJL168C, strain set2, stronger effect = lower value 0.965 | locus YJL187C, strain SWE1 (second series), stronger effect = lower value 0.967 | locus YJL187C, strain SWE1, stronger effect = lower value 0.954 | locus YJR043C, strain POL32, stronger effect = lower value 1.08
